# From ChEMBL document CHEMBL1961873, “Compounds: GSK PKIS; Assays: Nanosyn kinase panel” (2012)
# Test system: Platelet-derived growth factor receptor alpha (Homo sapiens), P16234 [D842V]
# Conditions: at 1 µM
# Chain of Platelet-derived growth factor receptor alpha (Homo sapiens), P16234 [D842V] (P16234 whole entry D842V): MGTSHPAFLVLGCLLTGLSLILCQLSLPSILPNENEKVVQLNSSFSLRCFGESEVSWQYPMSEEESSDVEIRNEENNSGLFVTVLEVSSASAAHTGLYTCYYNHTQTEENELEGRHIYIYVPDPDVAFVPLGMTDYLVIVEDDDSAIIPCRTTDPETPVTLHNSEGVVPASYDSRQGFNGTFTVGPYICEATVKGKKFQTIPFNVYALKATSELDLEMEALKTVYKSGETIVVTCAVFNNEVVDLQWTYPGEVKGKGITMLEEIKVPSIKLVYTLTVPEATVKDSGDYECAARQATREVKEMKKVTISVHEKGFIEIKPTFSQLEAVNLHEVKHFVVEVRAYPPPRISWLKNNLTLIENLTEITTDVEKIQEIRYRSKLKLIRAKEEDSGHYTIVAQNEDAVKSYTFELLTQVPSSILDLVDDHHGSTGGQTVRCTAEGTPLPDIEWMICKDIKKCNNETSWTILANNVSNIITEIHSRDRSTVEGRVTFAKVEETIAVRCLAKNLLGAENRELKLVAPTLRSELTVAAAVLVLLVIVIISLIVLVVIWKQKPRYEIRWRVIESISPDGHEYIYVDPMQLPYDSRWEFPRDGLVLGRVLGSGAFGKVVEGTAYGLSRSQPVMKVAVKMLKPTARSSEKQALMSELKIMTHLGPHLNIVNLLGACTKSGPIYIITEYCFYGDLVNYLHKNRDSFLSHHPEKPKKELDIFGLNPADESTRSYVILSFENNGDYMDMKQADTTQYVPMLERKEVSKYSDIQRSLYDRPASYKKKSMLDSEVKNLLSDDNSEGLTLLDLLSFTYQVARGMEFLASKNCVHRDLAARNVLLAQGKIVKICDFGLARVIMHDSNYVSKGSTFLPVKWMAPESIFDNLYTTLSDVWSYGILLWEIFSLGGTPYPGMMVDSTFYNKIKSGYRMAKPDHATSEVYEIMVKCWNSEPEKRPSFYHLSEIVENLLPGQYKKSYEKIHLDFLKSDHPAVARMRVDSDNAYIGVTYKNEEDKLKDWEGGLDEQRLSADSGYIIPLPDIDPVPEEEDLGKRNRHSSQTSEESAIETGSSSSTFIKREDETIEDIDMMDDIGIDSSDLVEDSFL
row,Compound,inhibition [%]
1,COc1cccc(-n2nc(C)c3c(N/N=C(\C)c4ccncc4)ncnc32)c1,1.8
2,N#Cc1c(NC(=O)c2ccccc2F)sc2c1CCCC2,3.35
3,COc1cc2ncnc(Nc3ccc4c(cnn4Cc4ccccc4)c3)c2cc1OC,7.42
4,Cc1cc(O)cc(C)c1/C=C/c1cncc(C(=O)N(C)C)c1,3.16
5,NS(=O)(=O)c1ccc(NC=C2C(=O)Nc3ccc4ncsc4c32)cc1,95
6,NS(=O)(=O)c1ccc(-c2cc3ccncc3cc2OCc2ccccc2)cc1,4.83
7,Cc1ccc2c(-c3ccnc(Nc4ccc5c(c4)OCCO5)n3)c(-c3ccc(C(F)(F)F)cc3)nn2n1,3.64
8,Cc1cc(-c2ccccn2)cc(C)c1/C=C/c1cncc(-c2nn[nH]n2)c1,2.51
9,COc1cc(/C=N/Nc2ncnc3c2cnn3C(C)C)ccc1O,61.1
10,COC(=O)c1cncc(/C=C/c2c(C)cc(O)cc2C)c1,7.7
11,COc1ccc2ncnc(Nc3ccc(OCc4ccccc4)cc3)c2c1,1.54
12,Cc1ccc(O)cc1Nc1ccnc2ccc(S(C)(=O)=O)cc12,97.1
13,CC(C)c1ccc(Nc2nccc(-c3cnn4ncccc34)n2)cc1,43
14,COc1cc2ncn(-c3cc(OCc4ccccc4S(C)(=O)=O)c(C#N)s3)c2cc1OC,88
15,Nc1nccc(C#Cc2cncnc2Nc2ccc(OCc3cccc(F)c3)c(Cl)c2)n1,4.87
16,[O-][S+]1CCN(Cc2ccc(-c3ccc4ncnc(Nc5ccc(OCc6ccccc6)c(Cl)c5)c4c3)o2)CC1,1.95
17,CCS(=O)(=O)c1ccc(OC)c(Nc2nccc(N(C)c3ccc4c(C)n[nH]c4c3)n2)c1,74.3

row,Compound,inhibition [%]
1,Nc1ccc(C#Cc2cncnc2Nc2ccc(OCc3cccc(F)c3)c(Cl)c2)cc1,2.86
2,O=S(=O)(CCOCc1ccc(-c2ccc3ncnc(Nc4ccc(OCc5cccc(F)c5)c(Cl)c4)c3c2)o1)c1ccccc1,1.61
3,CS(=O)(=O)Nc1cccc(-c2ccc3c(NC(=O)C4CC4)n[nH]c3c2)c1,8.89
4,CCCN1CCCC(c2ccc(Nc3nc(Nc4cc(F)ccc4C(N)=O)c4cc[nH]c4n3)c(OC)c2)C1 (stereo unspecified),39.9
5,OCc1ccc(-c2nc(-c3ccccn3)c(-c3ccc4c(c3)OCO4)[nH]2)cc1,6.61
6,COc1ccc(-c2nn3ncccc3c2-c2ccnc(Nc3cccc(C(F)(F)F)c3)n2)cc1,3.19
7,CCn1c(-c2nonc2N)nc2c(C#CC(C)(C)O)nc(OCCNC)cc21,17.5
8,Cc1cc(Cl)cc2c1NC(=O)C2=NNc1ccc(S(N)(=O)=O)cc1,9.86
9,O=C(Nc1ccc(Oc2ccc3[nH]c(NC(=O)c4ccco4)nc3c2)cc1)Nc1cc(C(F)(F)F)ccc1F,31
10,COc1cc(Nc2nccc(-c3cnn4ncccc34)n2)cc(OC)c1,60.8
11,CS(=O)(=O)CCNCc1nc(-c2ccc3ncnc(Nc4ccc(OCc5cccc(C(F)(F)F)c5)cc4)c3c2)cs1,1.79
12,CN(C)CCCn1c(-c2nonc2N)nc2cnccc21,3.67
13,Cc1ccc(Nc2ccnc(Nc3cccc(C(N)=O)c3)n2)cc1O,88.5
14,Oc1cccc(-c2nc(-c3ccccc3)[nH]c2-c2ccncc2)c1,13.2
15,c1ccc(Cc2nc3ccc(Nc4ncnc5ccccc45)cc3[nH]2)cc1,1
16,COC(=O)c1ccc2c(c1)C(=Cc1cc(Br)c(O)c(Br)c1)C(=O)N2,12.2

# Test system: Platelet-derived growth factor receptor alpha (Homo sapiens), P16234 [T674I]
# Sequence (P16234 whole entry T674I): as the sequence (P16234 whole entry D842V) above, with T674I, V842D counted along it
# Conditions: at 0.1 µM
row,Compound,inhibition [%]
1,COc1cccc(-n2nc(C)c3c(N/N=C(\C)c4ccncc4)ncnc32)c1,1.42
2,N#Cc1c(NC(=O)c2ccccc2F)sc2c1CCCC2,1.66
3,COc1cc2ncnc(Nc3ccc4c(cnn4Cc4ccccc4)c3)c2cc1OC,4.73
4,Cc1cc(O)cc(C)c1/C=C/c1cncc(C(=O)N(C)C)c1,8.15
5,NS(=O)(=O)c1ccc(NC=C2C(=O)Nc3ccc4ncsc4c32)cc1,29.3
6,NS(=O)(=O)c1ccc(-c2cc3ccncc3cc2OCc2ccccc2)cc1,3.46
7,Cc1ccc2c(-c3ccnc(Nc4ccc5c(c4)OCCO5)n3)c(-c3ccc(C(F)(F)F)cc3)nn2n1,2.93
8,Cc1cc(-c2ccccn2)cc(C)c1/C=C/c1cncc(-c2nn[nH]n2)c1,4.3
9,COc1cc(/C=N/Nc2ncnc3c2cnn3C(C)C)ccc1O,3.82
10,COC(=O)c1cncc(/C=C/c2c(C)cc(O)cc2C)c1,3.58
11,COc1ccc2ncnc(Nc3ccc(OCc4ccccc4)cc3)c2c1,2.64
12,Cc1ccc(O)cc1Nc1ccnc2ccc(S(C)(=O)=O)cc12,7.4
13,CC(C)c1ccc(Nc2nccc(-c3cnn4ncccc34)n2)cc1,12.4
14,COc1cc2ncn(-c3cc(OCc4ccccc4S(C)(=O)=O)c(C#N)s3)c2cc1OC,7.95
15,Nc1nccc(C#Cc2cncnc2Nc2ccc(OCc3cccc(F)c3)c(Cl)c2)n1,5.45
16,[O-][S+]1CCN(Cc2ccc(-c3ccc4ncnc(Nc5ccc(OCc6ccccc6)c(Cl)c5)c4c3)o2)CC1,3.64
17,CCS(=O)(=O)c1ccc(OC)c(Nc2nccc(N(C)c3ccc4c(C)n[nH]c4c3)n2)c1,5.5

row,Compound,inhibition [%]
1,Nc1ccc(C#Cc2cncnc2Nc2ccc(OCc3cccc(F)c3)c(Cl)c2)cc1,3.22
2,O=S(=O)(CCOCc1ccc(-c2ccc3ncnc(Nc4ccc(OCc5cccc(F)c5)c(Cl)c4)c3c2)o1)c1ccccc1,6.02
3,CS(=O)(=O)Nc1cccc(-c2ccc3c(NC(=O)C4CC4)n[nH]c3c2)c1,0.91
4,CCCN1CCCC(c2ccc(Nc3nc(Nc4cc(F)ccc4C(N)=O)c4cc[nH]c4n3)c(OC)c2)C1 (stereo unspecified),5.49
5,OCc1ccc(-c2nc(-c3ccccn3)c(-c3ccc4c(c3)OCO4)[nH]2)cc1,6.55
6,COc1ccc(-c2nn3ncccc3c2-c2ccnc(Nc3cccc(C(F)(F)F)c3)n2)cc1,2.26
7,CCn1c(-c2nonc2N)nc2c(C#CC(C)(C)O)nc(OCCNC)cc21,2.61
8,Cc1cc(Cl)cc2c1NC(=O)C2=NNc1ccc(S(N)(=O)=O)cc1,6.4
9,O=C(Nc1ccc(Oc2ccc3[nH]c(NC(=O)c4ccco4)nc3c2)cc1)Nc1cc(C(F)(F)F)ccc1F,43.8
10,COc1cc(Nc2nccc(-c3cnn4ncccc34)n2)cc(OC)c1,29
11,CS(=O)(=O)CCNCc1nc(-c2ccc3ncnc(Nc4ccc(OCc5cccc(C(F)(F)F)c5)cc4)c3c2)cs1,5.99
12,CN(C)CCCn1c(-c2nonc2N)nc2cnccc21,4.13
13,Cc1ccc(Nc2ccnc(Nc3cccc(C(N)=O)c3)n2)cc1O,6.94
14,Oc1cccc(-c2nc(-c3ccccc3)[nH]c2-c2ccncc2)c1,5.63
15,c1ccc(Cc2nc3ccc(Nc4ncnc5ccccc45)cc3[nH]2)cc1,3.02
16,COC(=O)c1ccc2c(c1)C(=Cc1cc(Br)c(O)c(Br)c1)C(=O)N2,1.96
